This is an account of results in PubChem BioAssay (Tox21).

Assay [1] in a line: Nuclear factor erythroid 2-related factor 2/antioxidant responsive element (Nrf2/ARE) small molecule agonists: qHTS cell viability counter screen in human keratinocytes (AID 1919968; active = well fitted curve in the direction sought with a large enough effect in the repeat runs; an effect the other way counts as inactive or inconclusive; also: nearly all actives have a fitted effect of over 55% in size; also: potency is read from the fitted curve at half-maximal effect). In short, it runs like this: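 Fluorescence read-out from CellTiter-Fluor after 1 h at 37 C. Wells held HaCaT-derived ARE-luciferase reporter cells (1,500/well) treated 23 h with DMSO-dissolved compounds. Run in the same wells as the luciferase agonist read.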

The target of assay [2] is Gonadotropin-releasing hormone receptor (Homo sapiens) (UniProt P30968). As to the kind of experiment: Human gonadotropin-releasing hormone receptor (GnRHR) small molecule agonists, calcium flux assay in GnRHR-HEK293 cells (AID 1920063). Also: nearly all actives have a fitted effect of over 35% in size. In short, it runs like this:
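Calcium-dye fluorescence, Ex/Em=480/540, recorded every 1 sec over 3 min after compound addition to GnRHR-HEK293 cells. Cells had been seeded 18 hours earlier and dye-loaded for 1 hour at 37 C. Fifteen concentrations, triplicates.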

For assay [3], the target named is KiSS-1 receptor (Homo sapiens) (UniProt Q969F8). As to the kind of experiment: Human kisspeptin (KISS1R) small molecule agonists, calcium flux assay in KISS1R-HEK293 cells (AID 1920064; active = well fitted curve in the direction sought with a large enough effect in the repeat runs; an effect the other way counts as inactive or inconclusive). An outline of the steps:
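Calcium flux read-out: kinetic fluorescence at Ex/Em=480/540, 1 s intervals over 3 min, after pin-tool compound addition to dye-loaded KISS1R-HEK293 cells. Fifteen concentrations, triplicates.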
(Calcium assays in cells follow changes in intracellular calcium, usually with a dye or a luminescent sensor.)

A short description of assay [4]: G protein-coupled receptor (GPCR) small molecule agonists, calcium flux assay: HEK293 wild type cell line counter screen (AID 1920065). In short, it runs like this:
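Agonist mode; 18 h seeding at 37 C, 1 h dye load at 37 C; compounds pinned from DMSO, ATP as positive control; kinetic fluorescence 480/540 nm, 3 min, 1 s reads; 15 concentrations, triplicate.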

Assay [5] in a line: p53 small molecule agonists, cell-based qHTS assay with human liver microsomes: qHTS cell viability counter screen (AID 1963579). Also: nearly all actives have a fitted effect of over 45% in size. An outline of the steps:
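Metabolically activated exposure: compounds, human liver microsomes and NADPH (0.5 mg/mL final apiece) were added to p53RE-bla cells seeded 5 h earlier, left 16 h at 37 C, and then assessed for viability by CellTiter-Glo luminescence.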

Assay [6] can be described thus: p53 small molecule agonists, cell-based qHTS assay with rat liver microsomes: qHTS cell viability counter screen (AID 1963580). Also: nearly all actives have a fitted effect of over 45% in size. In short, it runs like this: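 After the beta-lactamase ratio was read, CellTiter-Glo was added to the same wells and luminescence measured at 30 min; cells had been treated 16 h at 37 C with compounds, rat liver microsomes and NADPH (0.5 mg/mL final each).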
A general note: In qHTS, concentration-response curves come from the screen itself.

The nature of assay [7]: p53 small molecule agonists, cell-based qHTS assay: qHTS cell viability counter screen (AID 1963581). Also: nearly all actives have a fitted effect of over 45% in size. An outline of the steps:
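Cytotoxicity read-out: ATP-based luminescence (CellTiter-Glo, 30 min RT) measured in the same wells as the p53 reporter assay, HCT-116 p53RE-bla cells, 16 h compound exposure at 37 C.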

Assay [8] concerns the target 5-hydroxytryptamine receptor 2A (Homo sapiens) (UniProt P28223). As to the kind of experiment: 5-hydroxytryptamine receptor 2A (HTR2A) small molecule antagonists, cell-based qHTS assay (AID 1963586). Also: nearly all actives have a fitted effect of over 45% in size. An outline of the steps: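 CHO cells stably expressing human HTR2A were plated for 18 h at 37 C, then loaded with calcium dye for 1 h. Compounds were preincubated 5 min at room temperature before DOI (4 nM solution) was added. Kinetic fluorescence was read for 3 min.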

Assay [9] shares this target. Kind of assay: 5-hydroxytryptamine receptor 2A (HTR2A) small molecule agonists, cell-based qHTS assay (AID 1963587). Also: nearly all actives have a fitted effect of over 30% in size. In short, it runs like this: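 CHO cells stably expressing human HTR2A, plated 18 h, loaded with calcium dye 1 h at 37 C. Agonist mode: compounds added and intracellular calcium fluorescence recorded kinetically for 2 min at 1 sec intervals.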
In assay [10] the target is Muscarinic acetylcholine receptor M1 (Homo sapiens) (UniProt P11229). As to the kind of experiment: Cholinergic receptor muscarinic 1 (CHRM1) small molecule agonists, cell-based qHTS assay (AID 1963589). Also: nearly all actives have a fitted effect of over 35% in size. In short, it runs like this: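 Calcium flux read-out: kinetic fluorescence at 1 sec intervals after pin-tool compound addition to dye-loaded CHRM1-CHO cells (human M1). Agonist mode; 15 concentrations tested in triplicate independent runs.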
Chain of Muscarinic acetylcholine receptor M1 (Homo sapiens) (P11229 whole entry, looked up): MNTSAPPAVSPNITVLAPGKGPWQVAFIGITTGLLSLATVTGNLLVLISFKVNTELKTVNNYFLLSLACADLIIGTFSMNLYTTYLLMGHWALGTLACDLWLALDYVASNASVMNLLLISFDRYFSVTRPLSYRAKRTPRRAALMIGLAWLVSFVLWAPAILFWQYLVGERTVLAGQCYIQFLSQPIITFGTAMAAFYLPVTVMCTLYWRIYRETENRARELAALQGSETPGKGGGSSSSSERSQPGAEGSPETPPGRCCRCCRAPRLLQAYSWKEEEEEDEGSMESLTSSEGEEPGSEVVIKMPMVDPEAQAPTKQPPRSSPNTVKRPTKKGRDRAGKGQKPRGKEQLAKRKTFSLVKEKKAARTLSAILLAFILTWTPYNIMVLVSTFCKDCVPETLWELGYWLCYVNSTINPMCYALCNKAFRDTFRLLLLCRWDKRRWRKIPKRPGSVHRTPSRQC

Assay [11] is described as follows: cAMP Responsive Elements (CRE) small molecule antagonists, cell-based qHTS assay (AID 1963591; active = well fitted inhibition curve with a large enough effect in the signal ratio in the repeat runs, not every such curve was filed as active; the % refers to the signal ratio). An outline of the steps:
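HEK293T CRE-bla; 18 h preincubation; compound pin-transfer; NKH477 0.25 uM final, 3 h, 37 C; LiveBLAzer FRET substrate 2 h RT.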

Assay [12] concerns the target Beta-2 adrenergic receptor (Homo sapiens) (UniProt P07550). Kind of assay: Adrenergic beta2 receptor (ADRB2) small molecule antagonists, cell-based qHTS assay (AID 1963592). Also: series mostly up to about 92 µM; nearly all actives have a fitted effect of over 50% in size. In short, it runs like this: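 Assay format: CHO-ADRB2 cells, 18-20hr seeding at 37C/5% CO2, then compound plus 1nM isoproterenol agonist mix for 0.5hr RT. Homogeneous time-resolved fluorescence cAMP detection after 1hr, expressed as 665/615 nm ratio.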

Assay [13] has the same target. As to the kind of experiment: Adrenergic beta2 receptor (ADRB2) small molecule agonists, cell-based qHTS assay (AID 1963593).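 Also: CHO cells stably overexpressing human ADRB2.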 An outline of the steps:
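CHO cells stably over-expressing ADRB2 were plated overnight at 37C, then dosed with compounds plus a stimulation mix containing 100uM IBMX and 25uM Ro-20-1724 for 0.5hr at room temperature. cAMP was measured by HTRF competition, 1hr.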

For assay [14], the target named is D(2) dopamine receptor (Homo sapiens) (UniProt P14416). As to the kind of experiment: Dopamine D2 receptor (DRD2) small molecule agonists, cell-based qHTS assay (AID 1963594). Also: nearly all actives have a fitted effect of over 35% in size. In short, it runs like this:
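HEK293 cells stably expressing human DRD2, pre-treated with PDE inhibitor Ro20-1724 (0.1 mM final) and compound 10 min at room temperature, then stimulated with NKH477 (200nM […]) for 30 min. cAMP read by HTRF (665/620 nm).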

For assay [15] the target is unchanged. As to the kind of experiment: Dopamine D2 receptor (DRD2) small molecule antagonists, cell-based qHTS assay (AID 1963595; active = well fitted inhibition curve with a large enough effect in the signal ratio in the repeat runs, with a control signal flat; the % refers to the signal ratio). In short, it runs like this:
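Antagonist mode in DRD2-HEK293 cells: after compound addition with 0.1 mM Ro20-1724, cells received quinpirole (12 nM) and NKH477 (200 nM) for 30 min at room temperature; HTRF cAMP read after 1 h detection.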

A short description of assay [16]: p53 small molecule agonists, cell-based qHTS assay with human liver microsomes (AID 1963577).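 Also: p53 response element beta-lactamase reporter cells with liver microsomes plus NADPH.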 In short, it runs like this:
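In this qHTS, p53 response-element beta-lactamase cells receive test compound together with a microsome/NADPH activating system (0.5 mg/mL final each) and are incubated 16 h at 37 C before LiveBLAzer fluorescence detection.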

Assay [17] concerns the target Muscarinic acetylcholine receptor M1 (Homo sapiens) (UniProt P11229). Kind of assay: Cholinergic receptor muscarinic 1 (CHRM1) small molecule antagonists, cell-based qHTS assay (AID 1963588). Also: nearly all actives have a fitted effect of over 40% in size. In short, it runs like this:
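Compounds were tested at 15 concentrations in three independent runs. Dye-loaded CHRM1-CHO cells were exposed 5 min at room temperature before stimulation by acetylcholine added at 50nM. Intracellular calcium was read kinetically on FDSS for 3 min.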

The nature of assay [18]: p53 small molecule agonists, cell-based qHTS assay with rat liver microsomes (AID 1963578). An outline of the steps:
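Agonist mode in p53RE-bla reporter cells, with compounds co-incubated 16 h at 37 C alongside 0.5 mg/mL rat liver microsomes and 0.5 mg/mL NADPH (final), followed by a 2 h LiveBLAzer detection step.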

Assay [19] in a line: cAMP Responsive Elements (CRE) small molecule agonists, cell-based qHTS assay (AID 1963590). In short, it runs like this: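 Beta-lactamase reporter readout: LiveBLAzer B/G FRET substrate, 2 h at room temperature, added after 3 h compound treatment of CRE-bla HEK 293T cells at 37 C/5% CO2.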
The nature of assay [20]: p53 small molecule agonists, cell-based qHTS assay (AID 1963582; active = well fitted activation curve with a large enough effect in the signal ratio in the repeat runs, not every such curve was filed as active; the % refers to the signal ratio). An outline of the steps: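 Fluorescence intensity read-out of a beta-lactamase reporter under a p53 response element. Cells were exposed to DMSO-dissolved compounds for 16 h at 37 C, then developed with FRET substrate for 2 h at RT.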

A number with no mark means an inactive call. Inconclusive results are not listed. Activity calls are given as the source filed them. Unless noted, calls follow the shape of the full dose curve.

Chain of D(2) dopamine receptor (Homo sapiens) (P14416 whole entry, looked up): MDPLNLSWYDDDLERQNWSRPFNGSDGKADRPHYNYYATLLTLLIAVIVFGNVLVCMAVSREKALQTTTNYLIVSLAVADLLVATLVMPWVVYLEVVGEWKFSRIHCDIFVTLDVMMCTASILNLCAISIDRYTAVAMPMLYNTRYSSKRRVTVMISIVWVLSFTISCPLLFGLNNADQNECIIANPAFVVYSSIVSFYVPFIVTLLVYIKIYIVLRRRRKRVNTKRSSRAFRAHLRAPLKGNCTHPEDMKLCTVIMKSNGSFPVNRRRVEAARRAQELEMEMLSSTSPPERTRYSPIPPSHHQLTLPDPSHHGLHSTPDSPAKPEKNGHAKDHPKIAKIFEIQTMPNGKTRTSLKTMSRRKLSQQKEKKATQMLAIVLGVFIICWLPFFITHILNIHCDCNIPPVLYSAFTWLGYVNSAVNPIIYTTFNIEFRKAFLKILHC
Chain of KiSS-1 receptor (Homo sapiens) (Q969F8 whole entry, looked up): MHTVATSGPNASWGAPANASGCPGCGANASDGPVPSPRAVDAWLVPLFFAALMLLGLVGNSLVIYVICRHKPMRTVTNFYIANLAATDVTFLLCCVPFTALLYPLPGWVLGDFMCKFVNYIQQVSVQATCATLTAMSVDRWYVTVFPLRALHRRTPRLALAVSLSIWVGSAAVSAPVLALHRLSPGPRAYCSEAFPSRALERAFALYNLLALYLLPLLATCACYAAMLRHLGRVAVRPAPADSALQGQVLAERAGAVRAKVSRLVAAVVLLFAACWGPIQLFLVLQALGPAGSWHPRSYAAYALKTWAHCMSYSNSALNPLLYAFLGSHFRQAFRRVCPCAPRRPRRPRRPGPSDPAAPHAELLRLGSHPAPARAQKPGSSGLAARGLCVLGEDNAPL
Chain of 5-hydroxytryptamine receptor 2A (Homo sapiens) (P28223 whole entry, looked up): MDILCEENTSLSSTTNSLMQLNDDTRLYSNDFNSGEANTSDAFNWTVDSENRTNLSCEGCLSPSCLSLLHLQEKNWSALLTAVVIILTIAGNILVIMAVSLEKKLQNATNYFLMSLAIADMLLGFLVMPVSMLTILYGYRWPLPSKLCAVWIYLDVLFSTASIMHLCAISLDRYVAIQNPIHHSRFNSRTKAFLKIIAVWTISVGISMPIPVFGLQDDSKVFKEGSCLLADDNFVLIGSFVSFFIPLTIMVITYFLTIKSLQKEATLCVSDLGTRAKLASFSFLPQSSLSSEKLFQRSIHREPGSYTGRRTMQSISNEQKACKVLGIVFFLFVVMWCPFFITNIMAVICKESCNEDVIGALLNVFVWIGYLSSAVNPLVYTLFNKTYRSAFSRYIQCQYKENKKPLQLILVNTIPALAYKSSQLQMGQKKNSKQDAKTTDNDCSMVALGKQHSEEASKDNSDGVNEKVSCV
Chain of Beta-2 adrenergic receptor (Homo sapiens) (P07550 whole entry, looked up): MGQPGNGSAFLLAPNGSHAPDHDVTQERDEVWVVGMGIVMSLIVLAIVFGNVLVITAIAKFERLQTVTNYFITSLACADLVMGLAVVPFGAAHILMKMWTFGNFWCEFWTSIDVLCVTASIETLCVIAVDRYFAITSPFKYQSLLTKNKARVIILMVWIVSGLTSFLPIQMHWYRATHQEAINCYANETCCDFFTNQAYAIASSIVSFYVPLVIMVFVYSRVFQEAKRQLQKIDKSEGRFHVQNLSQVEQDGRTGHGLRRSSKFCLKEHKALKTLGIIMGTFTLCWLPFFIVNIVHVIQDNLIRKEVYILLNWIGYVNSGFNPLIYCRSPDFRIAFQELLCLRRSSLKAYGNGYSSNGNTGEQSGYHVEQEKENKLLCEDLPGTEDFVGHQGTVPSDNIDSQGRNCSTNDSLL
Chain of Gonadotropin-releasing hormone receptor (Homo sapiens) (P30968 whole entry, looked up): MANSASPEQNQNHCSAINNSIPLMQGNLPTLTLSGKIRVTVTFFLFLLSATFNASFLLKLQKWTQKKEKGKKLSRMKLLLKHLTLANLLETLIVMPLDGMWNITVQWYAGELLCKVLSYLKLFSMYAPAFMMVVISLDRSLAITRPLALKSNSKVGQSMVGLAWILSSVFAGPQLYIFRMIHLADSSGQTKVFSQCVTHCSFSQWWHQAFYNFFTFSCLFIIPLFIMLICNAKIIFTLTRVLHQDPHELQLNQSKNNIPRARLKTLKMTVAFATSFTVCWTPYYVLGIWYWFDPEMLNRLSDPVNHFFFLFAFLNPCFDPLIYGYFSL

On to `C#CCN1C(=O)COc2cc(F)c(N3C(=O)C4=C(CCCC4)C3=O)cc21`, for which the Potency entry in [1], in assay [2], in [3], in assay [4], in [5] and in assay [6] was “inactive” each time. The Potency result in [7], in [8], in assay [9], in assay [10], in [11] and in [12] was “inactive” in each case. The Potency entry in assay [13], in [14] and in [15] was “inactive” each time.
`CO/C=C(/C(=O)OC)c1ccccc1Oc1cc(Oc2ccccc2C#N)ncn1`: the Potency in assay [1] is 6.11 µM (active). Besides, the Potency result in [2], in assay [3], in [16], in assay [9], in assay [17] and in assay [10] was “inactive” in each case.
On to `O=C1c2ccccc2C(=O)C1C(=O)C(c1ccccc1)c1ccccc1`, for which the Potency result in [1], in [2], in [3], in assay [18], in assay [5] and in assay [6] was “inactive” throughout. Further, the Potency entry in assay [7], in assay [8], in [9], in assay [17], in [11] and in assay [12] was “inactive” in each case. The Potency entry in [14] and in assay [15] was “inactive” throughout.
With `C=CCN1CC[C@]23c4c5ccc(O)c4O[C@H]2C(=O)CC[C@@]3(O)[C@H]1C5`, the Potency result in assay [1], in assay [2], in assay [3], in [4], in assay [5] and in assay [6] was “inactive” in each case. Moreover, the Potency entry in [7], in assay [19], in assay [11], in [12], in assay [13] and in assay [14] was “inactive” throughout.
On to `CC(=O)[O-].CC(=O)[O-].[Co+2]`, for which the Potency entry in assay [1], in assay [2], in assay [3], in [4], in assay [5] and in assay [6] was “inactive” throughout. Besides, the Potency entry in assay [7], in assay [8], in assay [9], in [10], in [19] and in [11] was “inactive” in each case. Also, the Potency result in [12], in [14] and in [15] was “inactive” each time.
For `BrCC(Br)C1CCC(Br)C(Br)C1` (stereo unspecified), the Potency result in assay [1], in assay [2], in [3], in assay [16], in assay [18] and in assay [5] was “inactive” each time. Besides, the Potency result in [6], in [7], in assay [20], in assay [8], in assay [9] and in assay [17] was “inactive” each time. Further, the Potency result in assay [10], in assay [19], in assay [11], in assay [13], in assay [14] and in [15] was “inactive” in each case.
Turning to `CC(=O)NNc1ccccc1`, the Potency entry in assay [1], in assay [2], in assay [3], in assay [4], in assay [5] and in assay [6] was “inactive” throughout. Moreover, the Potency result in assay [7], in assay [8], in [9], in assay [17], in [10] and in [19] was “inactive” in each case. Besides, the Potency entry in assay [11], in [14] and in assay [15] was “inactive” in each case.
On to `CCCCn1cc[n+](C)c1.[Cl][Fe-]([Cl])([Cl])[Cl]`, for which the Potency result in assay [1], in assay [2], in assay [3], in assay [4], in assay [5] and in [7] was “inactive” in each case. Moreover, the Potency entry in assay [8], in assay [9], in assay [17], in assay [10], in [19] and in assay [12] was “inactive” each time. In addition, the Potency result in assay [13], in assay [14] and in [15] was “inactive” throughout.
On to `O=C(O)c1cccc(Cl)c1`, for which the Potency result in assay [1], in assay [2], in assay [3], in [4], in assay [5] and in [6] was “inactive” throughout. The Potency result in assay [7], in assay [8], in assay [9], in assay [17], in assay [10] and in [19] was “inactive” in each case. The Potency entry in assay [12], in [14] and in [15] was “inactive” in each case.
